# Laboratory results published in PubChem BioAssay (Tox21).
# Results filed as inconclusive are left out. A call without a number means that no potency is given here. A number with no mark means an inactive call. Active and inactive are the calls of the source. The call rests on the fitted dose curve; in most records, active means well fitted activation curve with a large enough effect in the repeat runs; inconclusive means weak or mixed curves; inactive means flat fitted curve, though single readings scatter.
# Experiment: A CellTox Green Cytotoxicity Assay to monitor cytotoxicity in HEK293 cells - 32 hour (AID 1224881); further: nearly all actives have a fitted effect of over 40% in size
# Conditions: CellTox Green fluorescence; series mostly up to 76.8 µM
# Text: National Center for Advancing Translational Sciences [NCATS]
# NIH Chemical Genomics Center [NCGC]
# U.S. Environmental Protection Agency [EPA]
# National Institutes of Environmental Health Sciences [NIEHS]
# National Toxicology Program [NTP]
# Cell-based models are critical for drug discovery. Determining the natural cytotoxic effects resulting from test compounds is an essential research activity. A CellTox Green Cytotoxicity Assay to monitor cytotoxicity in real time of continues cell culture during 40 hours of the compound treatment was used to screen Tox21 10K library compounds in Hek293 cells. CellTox Green Cytotoxicity Assay is a nonlytic, homogeneous, biofluorescent method to measure cytotoxicity in cell culture after experimental manipulation. The assay system uses a proprietary asymmetric cyanine dye that is excluded from viable cells but preferentially stains the dead cell's DNA. […] Viable cells produce no appreciable increases in fluorescence. Therefore, the fluorescence signal produced by the binding interaction with dead cell DNA is proportional to cytotoxicity.
# The mixture of Hek293 cell suspension and reagents were dispensed at 600cells/6 ul/well in 1536-well tissue culture treated black solid bottom plates using a Multidrop dispenser. After the assay plates were incubated at a 37 C/5% CO2 incubator for 5 hours, 23 nL of compounds dissolved in DMSO, positive and negative controls was transferred to the assay plate by a pintool work station. The plates were incubated at 37 C for 40 hours. The fluorescence intensity were measured at 0h, 8h, 16h, 24h, 32h and 40h time points using ViewLux plate reader during compound treatment.
Compound,Potency,cytotoxicity increase
CC1=CCC2C(C1)C2(C)C (stereo not given),inactive,–
COc1cc(C)cc(O)c1,inactive,–
CCCCCCCCN(C)CCCCCCCC,inactive,–
NCCN1CCNC1=O,inactive,–
C=C(C)C(=O)OCCCCCCCCCCCCCCCCCC,–,3.44% [at 15.8 µM]
COc1ccc(N=[N+]([O-])c2ccc(OC)cc2)cc1,inactive,–
CCO[Si](CCCN=C=O)(OCC)OCC,inactive,–
Cc1nc(-c2ccc(OCC(C)C)c(C#N)c2)sc1C(=O)O,inactive,–
C=C(C)[C@H]1CC=C(C)CC1,inactive,–
C#CC(O)CCCCC (stereo not given),inactive,–
CCCC=O,inactive,–
COc1cc(CCC(C)=O)ccc1O,inactive,–
CCCCCC[C@@H](CCC)C(=O)O,inactive,–
O=C(O)/C=C/c1ccc(/C=C/C(=O)O)cc1,inactive,–
COCCOC(=O)CC#N,inactive,–
COC(=O)C1=C(C)NC(C)=C(C(=O)OCC(C)=O)C1c1ccccc1[N+](=O)[O-] (stereo not given),inactive,–
CCC(C)OC(=O)N1CCCCC1CCO (stereo not given),inactive,–
CC1CCN(CCCC(=O)c2ccc(F)cc2)CC1,inactive,–
C=C(C)C(=O)NCCC[N+](C)(C)C,inactive,–
CC(C)(C)N(CCO)CCO,inactive,–

Compound,Potency,cytotoxicity increase
C#CC(O)C(CC)CCCC (stereo not given),inactive,–
CC/C=C\CCCCO,inactive,–
CCOC(=O)Nc1ccc2c(c1)N(C(=O)CCN1CCOCC1)c1ccccc1S2,inactive,–
CCN(CC)C(=O)c1ccc(O)c(OC)c1,inactive,–
NS(=O)(=O)c1cc2c(cc1Cl)NC(CSCc1ccccc1)=NS2(=O)=O,inactive,–
CCCC(C)CO (stereo not given),inactive,–
CC/C=C\C#N,inactive,–
CC1=CC(C)C(C=O)C(C)C1 (stereo not given),inactive,–
CCC(C(=O)NC(N)=O)c1ccccc1 (stereo not given),inactive,–
CC(=O)CCc1ccc(O)cc1,inactive,–
CC(C)(O)Cc1ccccc1,inactive,–
C=C(C)C1CC=C(C)C(O)C1 (stereo not given),inactive,–
NC(=O)c1ncn([C@@H]2O[C@H](CO)[C@@H](O)[C@H]2O)c1N,inactive,–
O=C(O)c1cccc(C(=O)O)n1,inactive,–
C=C(C)[C@@H]1CCC2=CC(=O)C[C@@H](C)[C@]2(C)C1,inactive,–
OC/C=C/c1ccccc1,inactive,–
C=CCOCC(O)CS(=O)(=O)O (stereo not given),inactive,–
CCN1CCCC(OC(=O)C(c2ccccc2)c2ccccc2)C1 (stereo not given),inactive,–
C=CCn1c(=O)n([C@@H]2O[C@H](CO)[C@@H](O)[C@H]2O)c2nc(N)[nH]c(=O)c21,inactive,–
CCCCC=O,inactive,–
